This is part of a sample that, as a whole, favours compounds with a hit. Of some 83,000 tested, about 20% had one in any assay.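 Values shown are percent growth following 48 h exposure of cells in 96-well plates to a single concentration of compound; below 10 was considered active.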 A number with no mark means an inactive call. Activity calls are given as the source filed them.
Columns and labels:
Assay in all cases: NCI-60 one-dose screen, 48 h (100 = growth as untreated, 0 = no growth, -100 = all killed)
Details in all cases: 10 µM unless noted
EKVX NSCLC = tested on: EKVX NSCLC
SN12C renal = tested on: SN12C renal
UO-31 renal = tested on: UO-31 renal
TK-10 renal = tested on: TK-10 renal
ACHN renal = tested on: ACHN renal
A498 renal = tested on: A498 renal
CCRF-CEM leukemia = tested on: CCRF-CEM leukemia
MOLT-4 leukemia = tested on: MOLT-4 leukemia
CAKI-1 renal = tested on: CAKI-1 renal

Row | SMILES | growth (EKVX NSCLC) | growth (SN12C renal) | growth (UO-31 renal) | growth (TK-10 renal) | growth (ACHN renal) | growth (A498 renal) | growth (CCRF-CEM leukemia) | growth (MOLT-4 leukemia) | growth (CAKI-1 renal)
1 | CCCc1n(Cc2ccc3ccccc3n2)cc[n+]1Cc1ccc2ccccc2c1 | 41.6% | -0.216% (active) | 73.8% | -4.74% (active) | 81.7% | -3.21% (active) | 9.37% (active) | -1.31% (active) | 
2 | CNC(=O)c1cc(Oc2ccc(NC(=O)c3nc(S(C)(=O)=O)n(C)c3-c3ccc(F)cc3)cc2)ccn1 | 71.2% | 54.9% | 47.9% | 68.5% | 45.8% | 38% | 85% | 62.4% | 
3 | Cc1n(Cc2ccc3ccccc3n2)cc[n+]1Cc1ccc2ccccc2c1 | 48.3% | 1.98% (active) | 81% | 37.8% | 88.5% | -2.15% (active) | 16.3% | 5.13% (active) | 
4 | Nc1nc(N)c2cc(Sc3ccc(Cl)cc3)ccc2n1 | 33.6% |  | 21.6% | 43% | 23% | 63.6% | 41.5% | 25.8% | 13.5%
5 | O=C(O)/C=C(\c1nc2ccc([N+](=O)[O-])cc2[nH]1)c1cc(Cl)ccc1O | 17.6% | 13.1% | 17% | 27.4% | 12.5% | 7.28% (active) | 0.888% (active) | -4.02% (active) | 
6 | C=C(C)c1ccc(/C=N/NC(N)=S)cc1 | 7.97% (active) | 93.3% | 78.6% | 103% | 93.2% | 98.4% |  | 75.3% | 
7 | COc1ccc(/C=C(/C(=O)N2CCN(c3ccccc3)CC2)c2cc(OC)c(OC)c(OC)c2)cc1N | 41.1% | 40.1% | 52.1% | 63.5% | 35.1% | -2.34% (active) | 8.84% (active) | 10.1% | 
8 | Cc1nc2c(-c3cnc(N)nc3)nc(N3CCOCC3)nc2n1C(C)C | 9.04% (active) | 12.8% |  | -33% (active) | 2.76% (active) | -39.2% (active) |  | 6.75% (active) | 0.604% (active)
9 | NNC(=O)Cc1ccccc1 | 81.2% | 93.4% | 76.2% | 111% | 78.9% | 97.2% | 57.1% | 79.9% | 
10 | c1ccc(-c2[nH]c3ccccc3c2-c2ccccc2)cc1 | 77.1% | 91.8% | 88.6% | 107% | 93.2% | 92.8% |  | 66.2% | 
11 | COc1ccc(/C=C2\Cc3c(Br)cccc3C2=O)c(OC)c1 | 59.8% |  | 78.3% | 90.6% | 59.8% | 83.1% | 97.8% | 94.1% | 79.4%
12 | O=C(C(=O)c1cccnc1)c1cccnc1 | 110% | 107% | 105% | 158% | 110% |  | 120% |  | 
13 | C=CCn1c(SCC(=O)Nc2ccc(/C(C)=N\O)cc2)nnc1-c1cc(-c2ccccc2)nc2ccccc12 | 55% | 69.3% |  | 74.5% | 38.4% | 65.1% | 18.2% | 3.61% (active) | 
14 | COC(=O)c1ccc(NC(N)=NCCC(C)(C)c2ccc(C(F)(F)F)cc2)nc1 | 20.3% | 53.4% | 34.2% | 49.6% | 65.2% | 51.8% | 34.2% | 4.23% (active) | 
15 | Cc1ccc(NC(=O)c2[nH]c(SCCN(C)C)nc2-c2ccc(F)cc2)cc1Nc1ccc2ncn(C)c(=O)c2c1 | 75.2% | 64.6% | 31.4% | 63% | 69% | 61.2% | 61.6% | 41.2% | 
16 | Cc1n(Cc2ccc3ccccc3n2)cc[n+]1Cc1ccc2ccccc2n1 | 80.7% | 77.9% | 87.3% | 80.8% | 103% | 88.5% | 76.2% | 98.3% | 
17 | COc1cc(NCCCCC(C)N)c2nccc(C)c2c1 (centres undefined) | 78.3% |  | 38.2% | 99.1% | 94% | 68.6% | 99.7% | 81.7% | 94.8%

Row | SMILES | growth (EKVX NSCLC) | growth (SN12C renal) | growth (UO-31 renal) | growth (TK-10 renal) | growth (ACHN renal) | growth (A498 renal) | growth (CCRF-CEM leukemia) | growth (MOLT-4 leukemia) | growth (CAKI-1 renal)
18 | Clc1ccc2c(c1)-n1cccc1C(c1ccc3ccccc3c1)=NC2 | 99.5% | 124% | 64.8% | 185% | 91.7% |  | 84.6% |  | 
19 | COc1ccc(/C(=C\c2cc(OC)c(OC)c(OC)c2)C(=O)N2CCN(c3ccccc3)CC2)cc1O | 94.7% | 93.8% | 69.7% | 103% | 98.3% | 94% | 85.5% | 91.3% | 
20 | Cc1ccc(NC(=O)c2nc(S(C)(=O)=O)oc2-c2ccc(F)cc2)cc1Nc1ccc2ncn(C)c(=O)c2c1 | 72.7% | 67.7% |  | 90.8% | 48.4% | 130% | 16.3% | -5.15% (active) | 
21 | Cc1[nH]n(C(=O)c2ccncc2)c(=O)c1N=Nc1ccc(O)c(C(=O)O)c1 | 127% | 93.6% | 78.9% | 83.2% | 106% | 110% | -36.1% (active) | 87.4% | 
22 | COc1cc(-c2csc(NC(=O)Nc3cccc(C(F)(F)F)c3)n2)cc(OC)c1OC | 38.3% |  | 46% | 49.4% | 31.3% | 59.1% | 28.1% | 18.1% | 48.2%
23 | CCCCN(CCCC)CCCN=c1nc2c(c(N)n1-c1ccccc1)c(=S)n(-c1ccccc1)c(=S)n2-c1ccccc1 | -74.2% (active) | -99.2% (active) | -80.9% (active) | -89.6% (active) | -95.8% (active) | -100% (active) | -78.4% (active) | -55.8% (active) | 
24 | CNC(=O)c1cc(Oc2ccc(NC(=O)c3nc(S(C)(=O)=O)sc3-c3ccc(F)cc3)cc2)ccn1 | 77.8% | 97.5% | 87.5% | 77% | 90.8% | 99.6% | 85.9% | 83.1% | 
25 | CC(C)(C)CC(C)(C)NCc1cc(C(C)(C)C)cc(CNC(C)(C)CC(C)(C)C)c1O | 37.2% | 69.3% | 27.4% |  | 37.4% |  | 49.3% | 30.3% | 55.3%
26 | COc1ccc([C@@H]2[C@@H](Cl)C(=O)N2c2cc(OC)c(OC)c(OC)c2)cc1C | 44.2% | 31.2% | 38.8% | 71.3% | 31.6% | -7.32% (active) | 9.56% (active) | 8.89% (active) | 
27 | COc1ccc([C@@H]2[C@@H](Oc3ccccc3)C(=O)N2c2cc(OC)c(OC)c(OC)c2)cc1F | 34.6% | 24.6% | 24.4% | 44.7% | 21.5% | -9.03% (active) | 8.73% (active) | 6.79% (active) | 
28 | CNC(=O)c1cc(Oc2ccc(NC(=O)c3[nH]c(SC)nc3-c3ccc(F)cc3)cc2)ccn1 | 63.7% | 39.2% | 60.5% | 88.3% | 39.8% | 61.1% | 85.3% | 38.4% | 
29 | CC(C)NCCCCCNc1cc(O)cc2cccnc12 | -8.81% (active) | 59% |  | 124% | 102% | 79.1% | 94.3% |  | 
30 | CCCc1n(Cc2ccc3ccccc3c2)c2ccccc2[n+]1Cc1ccc2ccccc2c1 | -4.84% (active) | -48.4% (active) |  | -79.7% (active) | 3.74% (active) | -17.2% (active) | -32.3% (active) |  | 
31 | Cc1ccc(NC(=O)c2nc(S(C)=O)oc2-c2ccc(F)cc2)cc1Nc1nccc(-c2cccnc2)n1 (centres undefined) | 73.8% | 38.7% | 84.5% | 130% | 31.5% | 107% |  | 0.215% (active) | 
32 | Nc1nonc1-c1nc2ccccc2n1Cc1ccc(F)cc1 |  | 62.4% | 42.9% | 55.9% | 68.1% | 42.1% | 54.2% | 30% | 35.9%
33 | O=C(N=Nc1c(Cl)c(O)c2ccccc2c1O)C(=O)Nc1cccc(C(F)(F)F)c1 |  | 13.2% | 38.7% | 116% | 58.4% | 84.9% | 6.57% (active) | 35.2% | 54.6%

— PubChem BioAssay (NCI)
